Assay results: paper PMC5700166
Residue numbers refer to the chain shown, from its start.

Experiments:
Test in all cases: protein-binding microarray (PBM); PBM: ~300 nM protein, 6 mM HEPES pH 7.8, 80 mM KCl, 0.5 mM EDTA, 0.5 mM EGTA, 6% glycerol, 35 ng/ul poly-dIdC, 1% milk, 1 h, room temperature; Ap Aiptasia and Nv Nematostella (sea anemones) / Co Capsaspora / Aq Amphimedon (sponge) / Dm Drosophila / Hu human; RHD is the Rel homology domain; high values mean tight binding
Details in all cases: dsDNA, one strand shown
[1] = target: T1, GST-Ap-NF-kB RHD (Exaiptasia pallida (Aiptasia), UniProt A0A913YAJ5 2-422)
T1 sequence: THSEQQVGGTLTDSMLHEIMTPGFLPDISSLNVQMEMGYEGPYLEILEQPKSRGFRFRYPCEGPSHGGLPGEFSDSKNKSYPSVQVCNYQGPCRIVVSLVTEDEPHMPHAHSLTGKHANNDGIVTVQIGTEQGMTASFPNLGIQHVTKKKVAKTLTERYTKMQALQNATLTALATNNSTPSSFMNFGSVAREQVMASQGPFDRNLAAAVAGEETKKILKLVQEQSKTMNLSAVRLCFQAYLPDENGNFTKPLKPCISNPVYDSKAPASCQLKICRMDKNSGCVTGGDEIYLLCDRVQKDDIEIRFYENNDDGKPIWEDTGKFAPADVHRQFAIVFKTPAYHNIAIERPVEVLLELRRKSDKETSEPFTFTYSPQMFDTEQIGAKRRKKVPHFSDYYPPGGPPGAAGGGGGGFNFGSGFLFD

[2] = target: T2, GST-Nv-NF-kB (Cys allele) (Nematostella vectensis, UniProt E5G601 2-411)
T2 sequence: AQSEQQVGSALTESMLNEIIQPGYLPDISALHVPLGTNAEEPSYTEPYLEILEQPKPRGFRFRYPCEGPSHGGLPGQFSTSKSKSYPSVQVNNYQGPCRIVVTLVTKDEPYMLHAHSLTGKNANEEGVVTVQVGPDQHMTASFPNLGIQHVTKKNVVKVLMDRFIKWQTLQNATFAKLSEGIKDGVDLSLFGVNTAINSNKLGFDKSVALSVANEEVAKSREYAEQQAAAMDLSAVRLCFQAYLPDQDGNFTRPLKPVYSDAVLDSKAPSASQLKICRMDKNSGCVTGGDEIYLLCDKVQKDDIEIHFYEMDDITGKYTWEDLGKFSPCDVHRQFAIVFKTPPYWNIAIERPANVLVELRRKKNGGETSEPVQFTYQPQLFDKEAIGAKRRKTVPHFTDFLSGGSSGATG

[3] = target: T3, GST-Nv-NF-kB (Ser allele) (Nematostella vectensis, UniProt A7UNT2 2-411)
T3 sequence: T2 sequence with Q21R, C66S, S207N, E215Q, V217A, E225K, A268E, D399E

[4] = target: T4, GST-Co-NF-kB (Capsaspora owczarzaki, UniProt F1ARL5 200-546)
T4 sequence: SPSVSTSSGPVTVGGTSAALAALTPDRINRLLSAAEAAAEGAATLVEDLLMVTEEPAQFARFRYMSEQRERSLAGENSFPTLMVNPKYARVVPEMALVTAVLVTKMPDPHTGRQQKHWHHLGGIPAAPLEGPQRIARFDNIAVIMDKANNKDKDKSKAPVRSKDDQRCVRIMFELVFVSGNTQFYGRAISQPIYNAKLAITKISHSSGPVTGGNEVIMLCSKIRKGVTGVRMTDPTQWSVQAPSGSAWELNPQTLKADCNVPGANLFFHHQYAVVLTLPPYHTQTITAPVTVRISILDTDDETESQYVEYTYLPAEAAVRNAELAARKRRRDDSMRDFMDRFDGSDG

[5] = target: T5, GST-Dm-Relish (Drosophila melanogaster, UniProt Q94527 99-473)
T5 sequence: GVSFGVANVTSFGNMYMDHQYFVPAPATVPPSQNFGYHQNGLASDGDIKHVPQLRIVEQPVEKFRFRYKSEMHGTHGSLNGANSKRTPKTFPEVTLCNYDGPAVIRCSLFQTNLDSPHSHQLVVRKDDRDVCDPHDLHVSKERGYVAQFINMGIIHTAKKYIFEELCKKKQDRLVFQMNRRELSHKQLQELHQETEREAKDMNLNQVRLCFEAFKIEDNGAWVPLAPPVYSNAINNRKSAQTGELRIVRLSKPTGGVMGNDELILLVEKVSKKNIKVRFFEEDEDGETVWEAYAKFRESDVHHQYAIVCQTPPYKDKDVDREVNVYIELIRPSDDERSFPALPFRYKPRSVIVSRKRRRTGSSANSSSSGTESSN

[6] = target: T6, GST-Aq-NF-kB (Amphimedon queenslandica, UniProt A9Y5G7 2-389)
T6 sequence: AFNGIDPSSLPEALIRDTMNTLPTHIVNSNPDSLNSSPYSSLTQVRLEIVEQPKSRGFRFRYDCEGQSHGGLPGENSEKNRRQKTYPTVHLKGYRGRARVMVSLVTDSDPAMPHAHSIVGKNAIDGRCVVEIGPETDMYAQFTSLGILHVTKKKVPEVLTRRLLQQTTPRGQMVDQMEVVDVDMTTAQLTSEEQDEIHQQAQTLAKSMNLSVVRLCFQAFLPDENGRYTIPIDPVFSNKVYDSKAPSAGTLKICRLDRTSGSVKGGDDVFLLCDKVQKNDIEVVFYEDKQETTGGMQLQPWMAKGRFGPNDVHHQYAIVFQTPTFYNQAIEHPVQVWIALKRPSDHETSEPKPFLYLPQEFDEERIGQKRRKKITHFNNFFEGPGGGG

[7] = target: GST-Hu-p50 (Homo sapiens, UniProt P19838 7-356)
Sequence of GST-Hu-p50 (P19838 7-356): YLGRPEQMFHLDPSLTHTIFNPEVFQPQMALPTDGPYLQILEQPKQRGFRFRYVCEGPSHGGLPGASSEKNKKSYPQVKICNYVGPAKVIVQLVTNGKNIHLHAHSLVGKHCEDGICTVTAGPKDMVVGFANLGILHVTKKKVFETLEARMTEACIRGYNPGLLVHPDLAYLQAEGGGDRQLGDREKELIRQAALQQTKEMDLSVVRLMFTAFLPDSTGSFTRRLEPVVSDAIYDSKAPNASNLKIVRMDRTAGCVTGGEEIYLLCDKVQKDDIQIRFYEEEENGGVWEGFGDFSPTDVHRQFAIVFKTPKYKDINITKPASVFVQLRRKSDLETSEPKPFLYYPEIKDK

CCGATTAACATCAATTATTCCCCTGATGTTAATCGGGTCTTGATTCGCTTGACGCTGCTG
binding signal [1]: 6.67 z-score
binding signal [2]: 9.08 z-score
binding signal [3]: 9.75 z-score
binding signal [4]: 9.22 z-score
binding signal [5]: 5.24 z-score
binding signal [6]: 5.63 z-score
binding signal [7]: 6.11 z-score

CCGATTAACATCAAAAATCTCCCTGATGTTAATCGGGTCTTGATTCGCTTGACGCTGCTG
binding signal [1]: 3.7 z-score
binding signal [2]: 6.51 z-score
binding signal [3]: 6.86 z-score
binding signal [4]: 3.4 z-score
binding signal [5]: 2.94 z-score
binding signal [6]: 6.14 z-score
binding signal [7]: 4.72 z-score

CCGATTAACATCAGGGGACTCCATGATGTTAATCGGGTCTTGATTCGCTTGACGCTGCTG
binding signal [1]: 6.58 z-score
binding signal [2]: 4.64 z-score
binding signal [3]: 4.65 z-score
binding signal [4]: 1.82 z-score
binding signal [5]: 7.69 z-score
binding signal [6]: 4.63 z-score
binding signal [7]: 4.91 z-score

CCGATTAACATCAGGGGATAACCTGATGTTAATCGGGTCTTGATTCGCTTGACGCTGCTG
binding signal [1]: 6.14 z-score
binding signal [2]: 6.28 z-score
binding signal [3]: 6.92 z-score
binding signal [4]: 3.7 z-score
binding signal [5]: 7.51 z-score
binding signal [6]: 7.32 z-score
binding signal [7]: 4.93 z-score

CCGATTAACATCACAAAATTCCCTGATGTTAATCGGGTCTTGATTCGCTTGACGCTGCTG
binding signal [1]: 5.93 z-score
binding signal [2]: 8.61 z-score
binding signal [3]: 8.58 z-score
binding signal [4]: 5.01 z-score
binding signal [5]: 6.16 z-score
binding signal [6]: 6.82 z-score
binding signal [7]: 6.04 z-score

CCGATTAACATCAGGATTTACCCTGATGTTAATCGGGTCTTGATTCGCTTGACGCTGCTG
binding signal [1]: 3.04 z-score
binding signal [2]: 4.29 z-score
binding signal [3]: 3.54 z-score
binding signal [4]: 1.85 z-score
binding signal [5]: 5.15 z-score
binding signal [6]: 6.67 z-score
binding signal [7]: 3.39 z-score

CCGATTAACATCAATACTTCCCCTGATGTTAATCGGGTCTTGATTCGCTTGACGCTGCTG
binding signal [1]: 5.61 z-score
binding signal [2]: 7.52 z-score
binding signal [3]: 9.37 z-score
binding signal [4]: 6.89 z-score
binding signal [5]: 7.81 z-score
binding signal [6]: 5.35 z-score
binding signal [7]: 6.19 z-score

CCGATTAACATCAGGAAATTCCCTGATGTTAATCGGGTCTTGATTCGCTTGACGCTGCTG
binding signal [1]: 6.31 z-score
binding signal [2]: 9.9 z-score
binding signal [3]: 8.03 z-score
binding signal [4]: 4.13 z-score
binding signal [5]: 6.79 z-score
binding signal [6]: 9.8 z-score
binding signal [7]: 6.16 z-score

CCGATTAACATCAGAAATACCCCTGATGTTAATCGGGTCTTGATTCGCTTGACGCTGCTG
binding signal [1]: 6.58 z-score
binding signal [2]: 6.99 z-score
binding signal [3]: 6.08 z-score
binding signal [4]: 4.66 z-score
binding signal [5]: 4.99 z-score
binding signal [6]: 6.25 z-score
binding signal [7]: 5.86 z-score

CCGATTAACATCAGGACAACCCCTGATGTTAATCGGGTCTTGATTCGCTTGACGCTGCTG
binding signal [1]: 3.21 z-score
binding signal [2]: 3.16 z-score
binding signal [3]: 1.17 z-score
binding signal [4]: 1.02 z-score
binding signal [5]: 2.63 z-score
binding signal [6]: 5.78 z-score
binding signal [7]: 2.98 z-score

CCGATTAACATCAAATTTCCCGATGATGTTAATCGGGTCTTGATTCGCTTGACGCTGCTG
binding signal [1]: 3.04 z-score
binding signal [2]: 4.4 z-score
binding signal [3]: 3.94 z-score
binding signal [4]: 4.24 z-score
binding signal [5]: 2.2 z-score
binding signal [6]: 4.21 z-score
binding signal [7]: 3.9 z-score

CCGATTAACATCACGGGGATCCCTGATGTTAATCGGGTCTTGATTCGCTTGACGCTGCTG
binding signal [1]: 8.72 z-score
binding signal [2]: 5.48 z-score
binding signal [3]: 5.51 z-score
binding signal [4]: 4.27 z-score
binding signal [5]: 9.65 z-score
binding signal [6]: 5.88 z-score
binding signal [7]: 4.51 z-score
